# Reference: PubChem BioAssay (NCI)
# The panel holds about 83,000 compounds, 20% with a hit somewhere; the sample as a whole holds those more often.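 Testing used 96-well plates and a 48-hour single-concentration exposure. Example: -40 means 40% of the starting cells died.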 Values without a mark were called inactive. Calls of active or inactive are those of the source. How the source made its calls: active means growth percent below 10; inactive means the rest.
# Legend:
# Assay in all cases: NCI-60 one-dose screen, 48 h (100 = growth as untreated, 0 = no growth, -100 = all killed)
# Conditions in all cases: 10 µM unless noted
# [1] = tested on: NCI-H23 lung
# [2] = tested on: NCI-H322M lung
# [3] = tested on: HOP-62 NSCLC
# [4] = tested on: NCI-H460 lung
# [5] = tested on: HOP-92 NSCLC
# [6] = tested on: NCI-H522 lung
# [7] = tested on: A549/ATCC NSCLC
# [8] = tested on: 786-0 renal
# [9] = tested on: COLO 205 colon
# [10] = tested on: DU-145 prostate
# [11] = tested on: MALME-3M melanoma
# [12] = tested on: MDA-MB-231 breast
# [13] = tested on: RXF 393 renal
# [14] = tested on: SF-268 CNS
# [15] = tested on: SF-539 CNS
# [16] = tested on: UACC-257 melanoma
# [17] = tested on: M14 melanoma
# [18] = tested on: K-562 leukemia
# [19] = tested on: SF-295 CNS
# [20] = tested on: NCI-H226 lung
Compound,growth [1] [%],growth [2],growth [3],growth [4],growth [5],growth [6],growth [7] [%],growth [8],growth [9],growth [10],growth [11],growth [12],growth [13],growth [14],growth [15],growth [16],growth [17],growth [18],growth [19],growth [20]
CCCCn1cnc2c(Sc3c([N+](=O)[O-])ncn3C)nc(N)nc21,110,105%,94.7%,106%,76.2%,97.3%,88.2,104%,100%,99.6%,93.9%,97.9%,102%,102%,105%,84.1%,102%,–,–,–
O=C1CC(=NCC(=O)n2c(-c3ccccc3)nc3ccccc32)NN1,91.8,103%,89%,100%,99.5%,84.5%,114,107%,111%,115%,111%,90.1%,110%,102%,99.4%,120%,104%,111%,101%,–
O=C(O)c1ccc(NC(=O)c2ccc(-c3cccc([N+](=O)[O-])c3)o2)cc1,–,95%,103%,102%,98.6%,94.5%,101,105%,107%,105%,86.4%,96.1%,113%,98.5%,99.4%,105%,107%,107%,98.8%,89.3%
O=C(C(=O)c1ccc2c(c1)OCO2)c1ccc2c(c1)OCO2,111,122%,101%,96.6%,101%,102%,99.1,109%,109%,111%,104%,100%,105%,99%,114%,87.8%,101%,108%,120%,–
COc1ccc(/C=C(\C#N)C(=O)Nc2cccc(Nc3nc(SC)nc(-c4cccc([N+](=O)[O-])c4)c3C#N)c2)cc1OC,88.5,100%,91.3%,100%,111%,97.2%,103,106%,112%,107%,97%,68.9%,110%,103%,93.4%,103%,91.5%,77.9%,97.2%,–
O=C(O)COc1ccc(Cl)cc1C1CCCCC1,102,101%,106%,96.3%,111%,99%,93.2,106%,119%,110%,104%,98.5%,102%,102%,107%,114%,102%,91.8%,109%,–
O=C1c2c(O)cc(O)cc2-c2c(-c3ccc(O)cc3)oc3cc(O)cc1c23,39.9,65.2%,22.1%,10%,44.6%,11%,43.2,41.8%,86.2%,40.9%,54.7%,66.8%,62.1%,50.7%,25.2%,67.5%,46.1%,–,29.1%,–
COc1ccc(-n2nc(C)c3c(Nc4ccc(NC(=O)Nc5c(Cl)cccc5Cl)cc4)ncnc32)cc1,52.1,57.7%,50.3%,50.4%,43.9%,58%,44.6,55.2%,70.1%,51.4%,31.3%,30.6%,26.2%,59.4%,30%,53%,82.2%,79.1%,85.2%,–
O=C1/C(=C/c2cn(-c3ccccc3)nc2-c2ccccc2)SC(=S)N1CCc1ccccc1,102,113%,94%,102%,122%,93.5%,111,106%,116%,110%,104%,106%,111%,95.5%,106%,113%,102%,108%,103%,–
CC(=O)O[C@H]1CC[C@]2(C)[C@H]3CC=C4[C@@H]5CC(C)(C)CC[C@]5(C(=O)NCCNCCNCCN)CC[C@@]4(C)[C@]3(C)CC[C@H]2C1(C)C,86.5,95.2%,87.5%,-56.3% (active),61.9%,54.3%,43,-56.3% (active),-93.1% (active),17%,73.5%,-42.9% (active),65.4%,87.1%,86.2%,93.1%,23.8%,-11.3% (active),102%,–
COc1ccc(S(=O)(=O)N2CCN(C)CC2)cc1NC(=O)c1[nH]c(C)c2c1CCCCC2=O,66.9,59.9%,43.4%,73.3%,34.6%,50.1%,62.3,58.6%,33.1%,87.1%,52%,51.1%,84.3%,82%,52.5%,57.9%,54.4%,46.9%,54.7%,–
N#Cc1cnn(-c2nc3c(Cl)cccc3s2)c1N,82.6,95%,81.3%,73.4%,38.8%,67.7%,83.6,89.4%,92.3%,96%,85.9%,60.6%,92.7%,87%,82.2%,102%,96.1%,92.8%,82.3%,–
Cc1cc(N2CCCCC2)nc(NC2CCCC(Nc3ccnc4cc(Cl)ccc34)C2)n1 (stereo not drawn),–,-48.7% (active),-86.5% (active),–,-71.1% (active),-54.6% (active),–,-96% (active),-85.8% (active),1.31% (active),-86% (active),-89.8% (active),-81.2% (active),-59.6% (active),-92.8% (active),-90.9% (active),-86.5% (active),–,-76.7% (active),–
O=C(Cc1ccccc1Nc1c(Cl)cccc1Cl)NN1C(=O)/C(=C/c2ccc(Br)cc2)SC1=S,–,98.7%,104%,104%,103%,93.9%,99.5,98.9%,105%,109%,100%,103%,111%,96.8%,93.6%,103%,103%,100%,101%,95.6%
O=C(COc1ccc(-c2nc3cc(Cl)c(Cl)cc3[nH]2)cc1)N=Nc1c(O)[nH]c2ccccc12,–,4.51% (active),50.1%,-69.6% (active),-33.3% (active),13.6%,29,-44.8% (active),12.6%,-20.7% (active),-68.9% (active),-50.2% (active),-5.96% (active),-64.5% (active),41.4%,54.4%,-22.1% (active),10.8%,5.99% (active),-30.2% (active)
